We go through 14 compounds from PubChem BioAssay.

SMILES strings stand for the structures. Activity calls are given as the source filed them.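 Rule for the calls, unless noted: active = inhibition above 20% together with a positive visual image hit; inconclusive = visual image hit but inhibition not above 20%; inactive = no visual image hit.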

A short description of assay [1]: inhibitors of TNFa-induced NFkB p65 translocation, primary screen, imaging, HUVEC, MLSMR starter and 10KST1 sets (AID 438).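 For inhibition: signal is the nuclear over cytoplasmic p65 intensity ratio per well.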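 Note: compound added about 3h40 before a 20 min TNFalpha stimulation.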 The following applies: HUVEC TNFa-induced p65 nuclear translocation; cell count: measured here: nuclei count (cytotoxicity indicator), at 2.08 µM; inhibition: at 2 µM, stronger effect = higher value, 0% TNFa-plus-vehicle, 100% no-TNFa wells.
Assay [2] can be described thus: reduction of polyQ htt aggregates in cells – imaging, exon1htt(103Q)mCFP cells, high-content imaging, primary screen (AID 483;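 active = visual image review flags a hit and inhibition of aggregation exceeds 20%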;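 note: compound exposure lasted 3 days before fixation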;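 for nuclei count: percent of the per-plate median nuclei count of sample wells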). Conditions: exon1htt(103Q)mCFP cell line, aggregate imaging, at 2 µM; inhibition of aggregation: stronger effect = higher value; nuclei count: measured here: cell count, toxicity.
Assay [3] in a line: endothelial E-selectin expression blockers – imaging, HUVEC, immunofluorescence, MLSMR starter and 10KST1 sets, primary screen (AID 487;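 active = visually confirmed hit in the image check and inhibition above 20%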;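 for inhibition: signal is fraction of cell area covered by stained E-selectin grains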;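 for nuclei count: 100% = median nuclei count of all wells on the same plate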). The following applies: HUVEC TNFalpha-induced E-selectin immunofluorescence imaging, at 2 µM; inhibition: stronger effect = higher value; nuclei count: measured here: cell number, toxicity.
The target in assay [4] is Voltage-gated potassium channel subunit beta-2 (Rattus norvegicus) (UniProt P62483). Description: inhibitors of rat Kvbeta2 reductase activity – biochemical, NADPH fluorescence, primary screen (AID 622;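 active = fluorescence slope higher than the sample average by over 3 SD, cut at about -0.22 in these data, passing the limit was not always enough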;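 note: slope of raw intensity against log time taken from 70 to 1610 s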). Conditions: recombinant KvBeta, 4-cyanobenzaldehyde reduction, at 10 µM, stronger effect = higher value.
Assay [5] has the same target. Description: enhancers of rat Kvbeta2 NADPH turnover – biochemical, NADPH fluorescence, primary screen (AID 623;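 active = NADPH fluorescence slope more negative than the mean of all samples by about 3 SD, 99.7% confidence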;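 note: fluorescence intensity change per second fitted from 20 to 320 s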). The following applies: Recombinant KvBeta, NADPH fluorescence decrease slope, 10 min; at 10 µM; stronger effect = lower value.
The target of assay [6] is Alpha-2C adrenergic receptor (Homo sapiens) (UniProt P18825). Description: compounds altering alpha2C-coupled GIRK flux – cell-based, HEK293 alpha2C/GIRK1/2, thallium flux, primary screen (AID 624;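 active = fluorescence slope after compound addition differing from the mean of all screened samples at 99.7% confidence, in either direction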;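 note: slope of fluorescence ratio to pre-addition baseline per second over 15 to 24 s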). Conditions: thallium flux BTC fluorescence, at 10 µM, actives lie on both sides.
The nature of assay [7]: blockers of RIG-like receptor reporter activation – cell-based, Sendai virus stimulus, luciferase, 10K MLSCN set, TLR/RLR signaling modifier project, primary screen (AID 602276;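 active = inhibition at or above 50% at 10 µM; inactive = inhibition below 50%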;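 note: firefly luciferase from ISG56 promoter only with Renilla not read in this screen; 0% = Sendai virus plus DMSO and 100% = medium plus DMSO without virus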). Conditions: HEK293 RL24 IRF3 luciferase reporter, at 10 µM, stronger effect = higher value.
Assay [8] in a line: TLR3 IRF3 reporter activation blockers – cell-based, poly I:C stimulus, luciferase, 10K MLSCN set, primary screen (AID 602277;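 active = inhibition of the reporter signal at or above 50%; inactive = inhibition below 50%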). The following applies: HEK293-TLR3 RL24 IRF3 luciferase reporter, at 10 µM, stronger effect = higher value. A general note: Reporter assays use an easily measured gene product as a stand-in for the process of interest.

Sequence of Alpha-2C adrenergic receptor (Homo sapiens) (P18825 whole entry, looked up): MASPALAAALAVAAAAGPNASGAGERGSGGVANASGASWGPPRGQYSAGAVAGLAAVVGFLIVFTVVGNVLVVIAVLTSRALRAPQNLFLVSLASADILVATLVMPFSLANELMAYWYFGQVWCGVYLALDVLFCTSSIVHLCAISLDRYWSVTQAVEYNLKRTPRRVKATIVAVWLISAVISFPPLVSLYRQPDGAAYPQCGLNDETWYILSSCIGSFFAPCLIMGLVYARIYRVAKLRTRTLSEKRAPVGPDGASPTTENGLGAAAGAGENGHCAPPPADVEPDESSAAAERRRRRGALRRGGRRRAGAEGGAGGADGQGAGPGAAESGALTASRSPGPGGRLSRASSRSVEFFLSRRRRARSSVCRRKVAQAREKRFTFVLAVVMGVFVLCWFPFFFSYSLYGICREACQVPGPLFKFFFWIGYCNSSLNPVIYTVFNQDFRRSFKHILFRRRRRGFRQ
Sequence of Voltage-gated potassium channel subunit beta-2 (Rattus norvegicus) (P62483 whole entry, looked up): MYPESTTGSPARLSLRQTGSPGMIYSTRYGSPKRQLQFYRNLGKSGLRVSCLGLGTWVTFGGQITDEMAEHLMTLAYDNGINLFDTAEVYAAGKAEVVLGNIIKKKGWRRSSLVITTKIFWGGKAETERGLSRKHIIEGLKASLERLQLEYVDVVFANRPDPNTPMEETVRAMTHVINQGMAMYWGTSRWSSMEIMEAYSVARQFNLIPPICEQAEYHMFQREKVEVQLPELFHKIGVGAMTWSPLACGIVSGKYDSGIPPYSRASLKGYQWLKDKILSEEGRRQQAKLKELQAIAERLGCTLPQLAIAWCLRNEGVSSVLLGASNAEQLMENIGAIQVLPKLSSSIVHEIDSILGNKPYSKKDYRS

Broadly, the inhibition is the drop in the measured response relative to a control, in per cent. In the case of `CC(=O)N1CCC(N(C(=O)Nc2ccc(C)c(C)c2)C2CCCC2)CC1`, the cell count in assay [1] amounted to 644. For the same compound, the inhibition in assay [1] was -3.1% (inactive); in assay [3], -61.6% (inactive); in assay [7], 11.1% (inactive); in assay [8] it was 15% (inactive). The inhibition of aggregation in assay [2] is -11.9% (inactive). Also, the nuclei count in assay [2] stood at 52.8%; in assay [3] it was 106%. Moreover, the fluorescence slope in assay [4] was -0.258 (inactive). Further, the NADPH fluorescence slope in assay [5] is -1.2e-06 (inactive). For the same compound, the slope in assay [6] is 0.0055 (inactive).
Turning to `Cc1nnc(N(C)C(=O)Cc2ccc3c(c2)OCO3)s1`, in assay [1], the cell count turned out to be 709. The inhibition in assay [1] was -6.1% (inactive); in assay [3] it was 6.8% (inactive); in assay [7], 21.5% (inactive); in assay [8], 39.7% (inactive). In addition, the inhibition of aggregation in assay [2] was 15.2% (inactive). Besides, the nuclei count in assay [2] stood at 107%; in assay [3] it was 112%. Moreover, the fluorescence slope in assay [4] is -0.55 (inactive). In addition, the NADPH fluorescence slope in assay [5] was 1.1e-05 (inactive). Moreover, the slope in assay [6] was 0.00419 (inactive).
Take `CC(O)c1cc2c(cc1NC(=O)c1cnn3c1NC(c1ccco1)CC3C(F)(F)F)OCO2` (centres undefined): the cell count in assay [1] was determined as 656. Besides, the inhibition in assay [1] is 8.7% (inactive); in assay [3], -56.3% (inactive); in assay [7], 9.47% (inactive); in assay [8] it was 20.2% (inactive). The inhibition of aggregation in assay [2] is -12% (inactive). Also, the nuclei count in assay [2] was determined as 109%; in assay [3], 98.9%. For the same compound, in assay [4], the fluorescence slope was -0.583 (inactive). Also, the NADPH fluorescence slope in assay [5] is 3.4e-05 (inactive). Moreover, in assay [6], the slope is 0.00628 (inactive).
On to `CCn1c(C)cc(=S)c2ccccc21`, for which the cell count in assay [1] was found to be 587. For the same compound, the inhibition in assay [1] was -5.3% (inactive); in assay [3], -56.4% (inactive); in assay [7], 1.4% (inactive); in assay [8] it was 12.6% (inactive). Besides, the inhibition of aggregation in assay [2] is -16.1% (inactive). In addition, the nuclei count in assay [2] was found to be 105%; in assay [3], 90.4%. Further, the fluorescence slope in assay [4] is -0.611 (inactive). Also, the NADPH fluorescence slope in assay [5] was -2.2e-05 (inactive). For the same compound, the slope in assay [6] was 0.00608 (inactive).
With `CCOC(=O)C(NC(=O)Nc1ccccc1)(OCC)C(F)(F)F` (centres undefined), the cell count in assay [1] came out at 517. For the same compound, the inhibition in assay [1] was -2.4% (inactive); in assay [3] it was 25% (inactive); in assay [7], 16.5% (inactive); in assay [8] it was 30.2% (inactive). For the same compound, the inhibition of aggregation in assay [2] is -2.5% (inactive). Further, the nuclei count in assay [2] turned out to be 97.9%; in assay [3], 89.1%. In assay [4], the fluorescence slope was -0.639 (inactive). In addition, the NADPH fluorescence slope in assay [5] was 1.8e-05 (inactive). In addition, the slope in assay [6] was 0.0106 (inactive).
For `COc1ccc(OC)c(C(=O)CSc2nnc(-c3ccc(OC)c(OC)c3)o2)c1`, the cell count in assay [1] was determined as 399. The inhibition was 1% (inactive) in assay [1], -114% (inactive) in assay [3], 12% (inactive) in assay [7] and 21.8% (inactive) in assay [8]. Besides, in assay [2], the inhibition of aggregation was 44.4% (active). Moreover, the nuclei count in assay [2] is 15.1%; in assay [3], 181%. Besides, the fluorescence slope in assay [4] was -0.458 (inactive). Besides, the NADPH fluorescence slope in assay [5] is 3.9e-05 (inactive). Further, in assay [6], the slope is 0.00796 (inactive).
Consider `CCOC(=O)NC1(NCc2ccccc2)Oc2ccccc2O1`, for which, in assay [1], the cell count stood at 606. Also, the inhibition in assay [1] is -12.3% (inactive); in assay [3], -140% (inactive); in assay [7] it was -5.13% (inactive); in assay [8] it was -21.2% (inactive). The inhibition of aggregation in assay [2] is 9.6% (inactive). Also, the nuclei count in assay [2] came to 95%; in assay [3] it was 129%. Besides, in assay [4], the fluorescence slope was -0.509 (inactive). In assay [5], the NADPH fluorescence slope was 9e-05 (inactive). Also, the slope in assay [6] was 0.00513 (inactive).
For `Cc1cc(C)n(-c2nc3nonc3nc2-n2nc(C)cc2C)n1`, the cell count in assay [1] amounted to 797. The inhibition in assay [1] was -15.2% (inactive); in assay [3], -20.5% (inactive); in assay [7], 11.8% (inactive); in assay [8], 27.1% (inactive). The inhibition of aggregation in assay [2] is -2.2% (inactive). Also, the nuclei count was 110% in assay [2] and 106% in assay [3]. Also, the fluorescence slope in assay [4] was -0.416 (inactive). The NADPH fluorescence slope in assay [5] is -2e-05 (inactive). Besides, in assay [6], the slope is 0.00318 (inactive).
Regarding `Cn1c(=O)cc(OCCCC(=O)Nc2ccc3c(c2)OCCO3)c2ccccc21`, the cell count in assay [1] was 361. For the same compound, the inhibition in assay [1] was -3.3% (inactive); in assay [3], -8.1% (inactive); in assay [7] it was -5.46% (inactive); in assay [8], -1.3% (inactive). Also, the inhibition of aggregation in assay [2] is -4.7% (inactive). Besides, the figures for the nuclei count in assay [2] and in assay [3] were 101% and 113%, respectively. In assay [4], the fluorescence slope was -0.511 (inactive). Moreover, in assay [5], the NADPH fluorescence slope is -1.4e-05 (inactive). The slope in assay [6] was 0.00629 (inactive).
Regarding `c1ccc2ncc(-n3cnnn3)cc2c1`, the cell count in assay [1] was 705. Besides, the inhibition in assay [1] was -4.7% (inactive); in assay [3] it was -118% (inactive); in assay [7], 9.03% (inactive); in assay [8], 11.8% (inactive). Also, the inhibition of aggregation in assay [2] is 7.3% (inactive). Moreover, the nuclei count was found to be 110% in assay [2] and 117% in assay [3]. For the same compound, in assay [4], the fluorescence slope is -0.411 (inactive). For the same compound, in assay [5], the NADPH fluorescence slope is -2e-05 (inactive). The slope in assay [6] is 0.00684 (inactive).
With `O=C(NCCC1=CCCCC1)C1CC(=O)N(C2CCCCCC2)C1` (centres undefined), the cell count in assay [1] came to 645. Further, the inhibition in assay [1] was -4.4% (inactive); in assay [3] it was -41.7% (inactive); in assay [7], 5.65% (inactive); in assay [8] it was 27.5% (inactive). In addition, the inhibition of aggregation in assay [2] is -46.5% (inactive). Further, the nuclei count in assay [2] worked out at 45.9%; in assay [3], 126%. Also, in assay [4], the fluorescence slope was -0.367 (inactive). Besides, the NADPH fluorescence slope in assay [5] was -6.2e-05 (inactive). For the same compound, the slope in assay [6] was 0.00623 (inactive).
With `COc1ccc(N2CCN(C(=O)C(OC(C)=O)c3ccccc3)CC2)cc1` (centres undefined), in assay [1], the cell count came out at 594. The inhibition is -4.7% (inactive) in assay [1], -2.4% (inactive) in assay [3], 11.4% (inactive) in assay [7] and 11.3% (inactive) in assay [8]. Besides, the inhibition of aggregation in assay [2] was -4.8% (inactive). For the same compound, the figures for the nuclei count in assay [2] and in assay [3] were 92.4% and 95.4%, respectively. In assay [4], the fluorescence slope is -0.386 (inactive). The NADPH fluorescence slope in assay [5] is 4.8e-05 (inactive). The slope in assay [6] was 0.00658 (inactive).
Take `Cc1ccccc1Cc1c(C)nc2c(C(=O)N3CCN(Cc4ccc5c(c4)OCO5)CC3)cnn2c1C`: the cell count in assay [1] was determined as 631. Moreover, the inhibition in assay [1] is -4.4% (inactive); in assay [3], -11.8% (inactive); in assay [7], 10.8% (inactive); in assay [8], 27.9% (inactive). For the same compound, the inhibition of aggregation in assay [2] is 19.5% (inactive). Further, the nuclei count in assay [2] stood at 132%; in assay [3] it was 95.4%. For the same compound, the fluorescence slope in assay [4] was -0.415 (inactive). For the same compound, in assay [5], the NADPH fluorescence slope was -1.3e-05 (inactive). Also, the slope in assay [6] is 0.00443 (inactive).
Regarding `O=C(CCCCCn1c(=S)[nH]c2cc3c(cc2c1=O)OCO3)N1CCN(Cc2ccccc2)CC1`, the cell count in assay [1] is 494. For the same compound, the inhibition in assay [1] is 3% (inactive); in assay [3], -25.7% (inactive); in assay [7] it was -5.45% (inactive); in assay [8], 15.2% (inactive). In addition, the inhibition of aggregation in assay [2] is -11.1% (inactive). Moreover, the nuclei count in assay [2] stood at 100%; in assay [3], 113%. Besides, the fluorescence slope in assay [4] is -0.476 (inactive). Further, in assay [5], the NADPH fluorescence slope was 1.3e-05 (inactive). The slope in assay [6] is 0.00605 (inactive).
